“And” between values parts separate entries of the source, which are not always exact repeats. Identical values can stand only once. Hit rate of the full screen: of about 5,500 compounds, about 2,000 (36%) were called active. Roughly 18% stayed inconclusive and do not appear here. No stated cut-off is given here; in the data, active means normalized growth mostly below about 0.91 (no sharp cut-off); inconclusive means no clear call, values can overlap the other calls; inactive means mostly above about 0.92. The list shows a part of the results.
Assay: chemical genetic growth profiling, strain panel (AID 1159580);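 further: tested at 20 µM; growth read once vehicle control cultures reached saturation at 30 °C; 1 = growth at the plate median or of vehicle wells; lower values mean less growth of the strain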
Conditions: S. cerevisiae deletion strains, growth OD

Measured: normalized growth

COc1cc2c(c(OC)c1OC)-c1ccc(OC)c(=O)cc1[C@@H](NC(C)=O)CC2
inactive: locus YAL013W, strain DEP1, active compounds read low 1.02 | locus YAL021C, strain ccr4, active compounds read low 1.01 | locus YAL026C, strain drs2, active compounds read low 1 | locus YAL030W, strain snc1, active compounds read low 0.988 | locus YBL061C, strain skt5, active compounds read low 1 | locus YBR009C, strain hhf1, active compounds read low 0.985 | locus YBR021W, strain FUR4, active compounds read low 1.04 | locus YBR023C, strain chs3, active compounds read low 0.998 | locus YBR171W, strain sec66, active compounds read low 1.01 | locus YBR229C, strain ROT2, active compounds read low 1.02 | locus YBR231C, strain swc5, active compounds read low 1.02 | locus YBR279W, strain paf1, active compounds read low 1 | locus YCL011C, strain gbp2, active compounds read low 1 | locus YCL016C, strain dcc1, active compounds read low 0.986 | locus YCL029C, strain bik1, active compounds read low 1.03 | locus YCL069W, strain vba3, active compounds read low 1 | locus YCR088W, strain abp1, active compounds read low 1.01 | locus YDL005C, strain med2, active compounds read low 1.01 | locus YDL035C, strain GPR1, active compounds read low 1.02 | locus YDL040C, strain nat1, active compounds read low 1.01 | locus YDL074C, strain BRE1, active compounds read low 1.04 | locus YDL101C, strain DUN1, active compounds read low 1.02 | locus YDL134C, strain PPH21, active compounds read low 1.02 | locus YDL185W, strain tfp1, active compounds read low 1.04 | locus YDL192W, strain arf1, active compounds read low 1.02 | locus YDR001C, strain nth1, active compounds read low 1.02 | locus YDR069C, strain doa4, active compounds read low 1.04 | locus YDR101C, strain arx1, active compounds read low 1.02 | locus YDR137W, strain rgp1, active compounds read low 0.988 | locus YDR159W, strain sac3, active compounds read low 0.999 | locus YDR162C, strain NBP2, active compounds read low 1.03 | locus YDR195W, strain ref2 0.974 | locus YDR297W, strain sur2, active compounds read low 1.01 | locus YDR318W, strain mcm21, active compounds read low 1.03 | locus YDR334W, strain swr1, active compounds read low 1.01 | locus YDR335W, strain msn5, active compounds read low 0.998 | locus YDR388W, active compounds read low 1.03 | locus YDR392W, strain spt3, active compounds read low 0.968 | locus YDR502C, strain sam2, active compounds read low 1.02 | locus YEL003W, strain gim4, active compounds read low 1 | locus YEL037C, strain rad23, active compounds read low 1.01 | locus YEL061C, strain CIN8 (second series), active compounds read low 0.999 | locus YEL061C, strain CIN8, active compounds read low 1.01 | locus YER015W, strain faa2, active compounds read low 1.01 | locus YER016W, strain bim1, active compounds read low 0.963 | locus YER110C, active compounds read low 1.02 | locus YER111C, strain swi4, active compounds read low 1.02 | locus YER155C, strain BEM2 (second series), active compounds read low 1.02 | locus YER155C, strain BEM2, active compounds read low 1.01 | locus YER167W, strain BCK2, active compounds read low 1.02 | locus YFR010W, strain ubp6, active compounds read low 1.01 | locus YGL078C, strain dbp3, active compounds read low 1.03 | locus YGL086W, strain mad1, active compounds read low 1.02 | locus YGL167C, strain pmr1, active compounds read low 1.02 | locus YGL173C, strain kem1, active compounds read low 1.03 | locus YGL227W, strain vid30, active compounds read low 1.01 | locus YGL240W, strain doc1, active compounds read low 1.03 | locus YGL248W, strain PDE1, active compounds read low 1.03 | locus YGL253W, strain hxk2, active compounds read low 1 | locus YGR078C, strain PAC10, active compounds read low 1.03 | locus YGR135W, strain pre9, active compounds read low 1.03 | locus YGR229C, strain SMI1, active compounds read low 1.02 | locus YGR252W, strain gcn5, active compounds read low 1.07 | locus YHR013C, strain ard1, active compounds read low 0.986 | locus YHR027C, strain rpn1, active compounds read low 1.01 | locus YHR030C, strain SLT2, active compounds read low 1.01 and 1.04 | locus YHR079C, strain IRE1 (second series), active compounds read low 1.04 | locus YHR079C, strain IRE1, active compounds read low 1.04 | locus YHR094C, strain hxt1, active compounds read low 1.02 | locus YHR129C, strain ARP1, active compounds read low 1.01 | locus YHR142W, strain chs7, active compounds read low 0.996 | locus YHR200W, strain rpn10, active compounds read low 1.03 | locus YIL066C, strain RNR3, active compounds read low 1.02 | locus YIL073C, strain SPO22, active compounds read low 1.04 | locus YIL125W, strain kgd1, active compounds read low 1.03 | locus YIR030C, strain dcg1, active compounds read low 1.04 | locus YJL092W, strain hpr5, active compounds read low 1.01 | locus YJL095W, strain BCK1 (second series), active compounds read low 1 | locus YJL095W, strain BCK1, active compounds read low 1.04 and 1.02 | locus YJL115W, strain asf1, active compounds read low 1.02 | locus YJL129C, strain trk1, active compounds read low 1.01 | locus YJL134W, strain LCB3, active compounds read low 1.02 | locus YJL154C, strain vps35, active compounds read low 0.995 | locus YJL164C, strain tpk1, active compounds read low 0.984 | locus YJL166W, strain qcr8, active compounds read low 1.02 | locus YJL168C, strain set2, active compounds read low 1.02 | locus YJL187C, strain SWE1 (second series), active compounds read low 1.03 | locus YJR043C, strain POL32, active compounds read low 1 | locus YJR066W, strain TOR1, active compounds read low 0.988 | locus YJR075W, strain HOC1, active compounds read low 1.02 | locus YKL009W, strain mrt4, active compounds read low 1.01 | locus YKL068W, active compounds read low 1.03 | locus YKL085W, strain MDH1 (second series), active compounds read low 1.06 | locus YKL085W, strain MDH1, active compounds read low 1.06 | locus YKL160W, strain elf1, active compounds read low 1.02 | locus YKL190W, strain CNB1, active compounds read low 1.01 | locus YKR001C, strain vps1, active compounds read low 1.03 | locus YKR026C, strain gcn3, active compounds read low 1.06 | locus YKR091W, strain srl3, active compounds read low 0.985 | locus YLL001W, strain dnm1, active compounds read low 1.01 | locus YLL026W, active compounds read low 0.991 | locus YLL041C, strain sdh2, active compounds read low 1.01 | locus YLR027C, strain aat2, active compounds read low 1.01 | locus YLR039C, strain RIC1, active compounds read low 1.05 | locus YLR058C, strain SHM2, active compounds read low 1.03 | locus YLR102C, strain apc9, active compounds read low 1.03 | locus YLR113W, strain HOG1, active compounds read low 1.04 | locus YLR221C, strain rsa3, active compounds read low 0.997 | locus YLR258W, strain gsy2, active compounds read low 1.01 | locus YLR262C, strain YPT6 (second series), active compounds read low 1.04 | locus YLR262C, strain YPT6, active compounds read low 1.04 | locus YLR268W, strain sec22, active compounds read low 1.04 | locus YLR320W, strain mms22, active compounds read low 1.01 | locus YLR330W, strain CHS5, active compounds read low 1.02 | locus YLR342W, strain FKS1 (second series), active compounds read low 1.03 | locus YLR342W, strain FKS1, active compounds read low 1.01 | locus YLR357W, strain rsc2, active compounds read low 1.02 | locus YLR370C, strain arc18, active compounds read low 1.01 | locus YLR371W, strain rom2, active compounds read low 1.03 | locus YLR384C, strain iki3, active compounds read low 1.02 | locus YLR418C, strain cdc73, active compounds read low 1.06 | locus YML016C, strain PPZ1, active compounds read low 1.03 | locus YML032C, strain rad52, active compounds read low 1.02 | locus YML120C, strain ndi1, active compounds read low 1.02 | locus YML124C, strain tub3, active compounds read low 1.03 | locus YMR058W, strain fet3, active compounds read low 1.01 | locus YMR078C, strain ctf18, active compounds read low 1.04 | locus YMR125W, strain sto1, active compounds read low 1.01 | locus YMR129W, active compounds read low 1.02 | locus YMR205C, strain PFK2, active compounds read low 1 | locus YMR223W, strain ubp8, active compounds read low 1.04 | locus YMR231W, strain pep5, active compounds read low 1.01 | locus YMR307W, strain GAS1, active compounds read low 0.99 | locus YNL067W, strain RPL9B, active compounds read low 1.03 | locus YNL071W, strain lat1, active compounds read low 1 | locus YNL128W, strain TEP1, active compounds read low 1.03 | locus YNL153C, strain GIM3, active compounds read low 1.02 | locus YNL183C, strain NPR1, active compounds read low 0.99 | locus YNL209W, strain ssb2, active compounds read low 1 | locus YNL233W, strain BNI4, active compounds read low 1.02 | locus YNL248C, strain rpa49, active compounds read low 0.947 | locus YNL250W, strain rad50, active compounds read low 1 | locus YNL271C, strain bni1, active compounds read low 1.04 | locus YNL298W, strain CLA4, active compounds read low 1.03 | locus YNL307C, strain MCK1, active compounds read low 1.03 | locus YNL322C, strain KRE1 (second series), active compounds read low 1.02 | locus YNR049C, strain mso1, active compounds read low 1.03 | locus YNR052C, strain pop2, active compounds read low 1.02 | locus YOL012C, strain htz1 0.756 | locus YOL147C, strain pex11, active compounds read low 1.04 | locus YOR001W, strain rrp6, active compounds read low 1.02 | locus YOR061W, strain CKA2, active compounds read low 1.03 | locus YOR069W, strain VPS5, active compounds read low 1.01 | locus YOR070C, strain gyp1, active compounds read low 0.995 | locus YOR080W, strain dia2, active compounds read low 1.02 | locus YOR083W, strain WHI5, active compounds read low 1.02 | locus YOR106W, strain vam3, active compounds read low 1.03 | locus YOR136W, strain idh2, active compounds read low 1.02 | locus YOR144C, strain elg1, active compounds read low 1.03 | locus YOR184W, strain ser1, active compounds read low 1.04 | locus YOR231W, strain MKK1, active compounds read low 1.03 | locus YOR265W, strain rbl2, active compounds read low 1.01 | locus YOR270C, strain vph1, active compounds read low 1.01 | locus YOR290C, strain snf2, active compounds read low 1.01 | locus YOR316C, strain cot1, active compounds read low 1.04 | locus YPL051W, strain arl3, active compounds read low 1.02 | locus YPL055C, strain LGE1, active compounds read low 1.04 | locus YPL078C, strain atp4, active compounds read low 1.02 | locus YPL106C, strain sse1, active compounds read low 0.989 | locus YPL240C, strain hsp82, active compounds read low 1 | locus YPL241C, strain CIN2, active compounds read low 1.01 | locus YPL256C, strain CLN2, active compounds read low 1.12 | locus YPR119W, strain clb2, active compounds read low 1.03 | locus YPR141C, strain kar3, active compounds read low 1.05 | locus YPR163C, strain tif3, active compounds read low 1.04 | locus YPR167C, strain met16, active compounds read low 1.04 | strain wtn01, active compounds read low 1.01
